This is an account of results in PubChem BioAssay (EPA / NIEHS).

A short description of assay [1]: ATG_E_Box_CIS: Attagene CIS-FACTORIAL HepG2 Assay for human Enhancer Box (E-box) (AID 2282936). Particulars: HepG2 E-box cis-reporter transcription, actives raise or lower the signal. In a few lines:
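DMSO served as negative control and baseline for bidirectional fitting. Human hepatoma HepG2 cells, transiently transfected with cis-reporter constructs, were dosed 24 h; reporter mRNA read by RT-PCR and capillary electrophoresis.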

The nature of assay [2]: ATG_M_61_CIS: Attagene CIS-FACTORIAL HepG2 Assay for M61 Transcription Factor (Internal Marker) (AID 2282937). The note with it: HepG2 Attagene CIS-FACTORIAL M61 internal marker reporter; actives raise or lower the signal. Summed up:
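Cells were transfected with reporter units under cis-regulatory promoters, treated with chemicals for 24 h, then lysed for RNA. Reporter transcripts were quantified by RT-PCR and capillary electrophoresis, and activity was fitted bidirectionally against DMSO.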

Assay [3] is described as follows: ATG_EGR_CIS: Attagene CIS-FACTORIAL HepG2 Assay for human Early Growth Response 1 (EGR1) (AID 2282938). The note with it: HepG2 Attagene CIS-FACTORIAL EGR reporter mRNA; actives raise or lower the signal. In a few lines: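 Endogenous TF activity in HepG2 liver cells was gauged through cis-promoter reporter constructs transiently transfected. After 24 h dosing, reporter mRNA was quantified by RT-PCR and capillary electrophoresis, and curves fitted in both directions versus DMSO.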

Assay [4] is described as follows: ATG_M_19_CIS: Attagene CIS-FACTORIAL HepG2 Assay for M19 Transcription Factor (Internal Marker) (AID 2282939). The note with it: HepG2 Attagene CIS-FACTORIAL M19 internal marker reporter; actives raise or lower the signal. In a few lines:
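Background-control endpoint from a multiplexed HepG2 reporter panel. Cells carrying cis-regulated reporter constructs are treated 24 h, then reporter transcripts are amplified, fluorescently labelled and sized by capillary electrophoresis. DMSO defines baseline.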

A short description of assay [5]: ATG_ERE_CIS: Attagene CIS-FACTORIAL HepG2 Assay for Estrogen Response Element (ERE) (AID 2282940). Particulars: HepG2 ERE cis-reporter, Attagene RNA transcript; actives raise or lower the signal. In a few lines:
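Cells used were human hepatoma HepG2, transfected with multiple reporter transcription units under cis-regulatory promoters. Reporter mRNA, read 24 h post-dosing via fluorescent RT-PCR products on capillary electrophoresis, was fitted bidirectionally relative to DMSO.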

Assay [6] can be described thus: ATG_Ets_CIS: Attagene CIS-FACTORIAL HepG2 Assay for human Erythroblast Transformation Specific (ETS) (AID 2282941). Particulars: HepG2 ETS cis-reporter transcription, actives raise or lower the signal. In a few lines:
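HepG2 cells transiently transfected with cis-promoter reporter transcription units were dosed for 24 h; reporter mRNA was measured by RT-PCR, 6-FAM primer extension, HpaI digestion and capillary electrophoresis, with bidirectional fitting against DMSO baseline.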

For assay [7], the target named is Hepatocyte nuclear factor 3-beta (Homo sapiens) (UniProt Q9Y261). Put plainly: ATG_FoxA2_CIS: Attagene CIS-FACTORIAL HepG2 Assay for human Forkhead box A2 (FOXA2) (AID 2282942). Particulars: HepG2 cis-reporter transcription factor activity, 24 h; actives raise or lower the signal. Summed up:
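Endogenous transcription factor activity was read in HepG2 cells carrying transiently transfected cis-promoter reporter units. After 24 h dosing, reporter mRNA was quantified by RT-PCR and capillary electrophoresis, and values fitted bidirectionally versus DMSO.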

Assay [8] can be described thus: ATG_FoxO_CIS: Attagene CIS-FACTORIAL HepG2 Assay for human Forkhead box O (FoxO) (AID 2282943). The note with it: HepG2 Attagene cis-reporter, FoxO element, mRNA; actives raise or lower the signal. Summed up: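 Human hepatoma HepG2 cells carry transiently introduced reporter transcription units controlled by cis promoter elements. Chemical treatment lasted 24 h, and mRNA signal was compared with DMSO.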

Assay [9] is described as follows: ATG_GATA_CIS: Attagene CIS-FACTORIAL HepG2 Assay for human GATA Binding Protein (AID 2282944). The note with it: HepG2 GATA cis-element reporter, Attagene multiplex mRNA; actives raise or lower the signal. In a few lines:
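Endogenous transcription factor activity was captured through cis-promoter-driven reporters in transfected HepG2 cells. After 24 h exposure, reporter transcripts were quantified by RT-PCR with fluorescent capillary electrophoresis, and responses fitted both directions against DMSO.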

Assay [10] can be described thus: ATG_GLI_CIS: Attagene CIS-FACTORIAL HepG2 Assay for human Zinc Finger Protein GLI1 (AID 2282945). The note with it: HepG2, Attagene cis-factorial reporter mRNA, GLI element; actives raise or lower the signal. In a few lines: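 Bidirectional curve fits relative to DMSO, using reporter mRNA levels from RT-PCR plus capillary electrophoresis. Cells were HepG2 transiently carrying cis-regulated reporter constructs, harvested 24 h after dosing.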

Molecules are shown by their SMILES. Activity calls are given as the source filed them. The calls were made as follows: active = hit-call score of the fitted dose curve at least 0.9, where 1 is the maximum; inactive = score below 0.9.

Chain of Hepatocyte nuclear factor 3-beta (Homo sapiens) (Q9Y261 whole entry, looked up): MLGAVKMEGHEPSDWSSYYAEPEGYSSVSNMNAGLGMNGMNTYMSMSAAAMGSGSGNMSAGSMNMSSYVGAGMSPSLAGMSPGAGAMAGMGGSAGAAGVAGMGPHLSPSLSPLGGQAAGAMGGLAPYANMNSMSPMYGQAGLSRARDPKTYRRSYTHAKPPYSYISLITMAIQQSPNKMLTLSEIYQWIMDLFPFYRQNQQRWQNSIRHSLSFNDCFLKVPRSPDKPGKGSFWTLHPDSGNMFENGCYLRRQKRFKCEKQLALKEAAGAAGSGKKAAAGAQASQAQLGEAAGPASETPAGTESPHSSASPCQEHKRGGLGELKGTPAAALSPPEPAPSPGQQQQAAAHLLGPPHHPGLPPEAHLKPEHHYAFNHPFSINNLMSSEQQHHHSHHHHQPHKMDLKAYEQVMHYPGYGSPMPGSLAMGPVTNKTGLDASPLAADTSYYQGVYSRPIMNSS

Consider `CCCCOCCOCCOCCOCCO`, for which the result in assay [1], in [2], in assay [3], in assay [4], in assay [5] and in [6] was inactive. In addition, the outcome in assay [7], in assay [8], in assay [9] and in assay [10] was inactive.

As for `CSc1nnc(C(C)(C)C)c(=O)[nH]1`, the outcome in [1], in [2], in [3], in [4], in assay [5] and in assay [6] was inactive. The outcome in assay [7], in assay [8], in [9] and in assay [10] was inactive.

For the molecule `Cc1ncc([N+](=O)[O-])n1C`, the outcome in assay [1], in assay [2], in assay [3], in [4], in assay [5] and in assay [6] was inactive. The call in assay [7], in assay [8], in assay [9] and in [10] was inactive.

As for `CC(=O)Nc1ccc(CC(=O)O)cc1`, the outcome in [1], in [2], in assay [3], in [4], in assay [5] and in assay [6] was inactive. For the same molecule, the call in [7], in assay [8], in assay [9] and in [10] was inactive.

In the case of `OCC(CO)(CO)COCC(CO)(CO)CO`, the result in assay [1], in assay [2], in assay [3], in [4], in [5] and in assay [6] was inactive. The molecule was classed as inactive in assay [7], in [8], in [9] and in assay [10].

As to `CC(=O)[C@H]1CC[C@H]2[C@@H]3CC=C4C[C@@H](O)CC[C@]4(C)[C@H]3CC[C@]12C`, the result in assay [1], in assay [2], in assay [3], in assay [4], in assay [6] and in assay [7] was inactive. In addition, the molecule was called inactive in assay [8], in assay [9] and in [10]. The concentration at half-maximal activity (AC50) in assay [5] was 2.32 µM (active).

`NC(=O)Nc1ccc(Cl)cc1`: the result in assay [1], in assay [2], in assay [3], in assay [4], in assay [5] and in [6] was inactive. The molecule was called inactive in [7], in assay [8], in assay [9] and in assay [10].

Regarding `CCCCCCCCCOC(C)=O`, the outcome in assay [1], in assay [2], in assay [3], in assay [4], in assay [5] and in assay [6] was inactive. Besides, the molecule was called inactive in assay [7], in assay [8], in assay [9] and in assay [10].

For `C[C@]12CC[C@H]3[C@@H](CCC4=CC(=O)CC[C@@]43C)[C@@H]1CC[C@@H]2C(=O)CO`, the outcome in assay [1], in [2], in assay [4], in [6], in assay [7] and in assay [8] was inactive. The molecule was called inactive in assay [9] and in [10]. Moreover, the half-maximal activity concentration (AC50) was 55.9 µM (active) in assay [3] and 0.635 µM (active) in [5].

Turning to `O=C(O)c1cccc(C(F)(F)F)c1`, the outcome in assay [1], in assay [2], in assay [3], in assay [4], in assay [5] and in [6] was inactive. Besides, the molecule was classed as inactive in [7], in [8], in assay [9] and in assay [10].

Regarding `O=C1OC2(c3cc(Br)c(O)c(Br)c3Oc3c2cc(Br)c(O)c3Br)c2c(Cl)c(Cl)c(Cl)c(Cl)c21`, the result in [1], in assay [2], in assay [4], in [6], in [7] and in [8] was inactive. Also, the molecule was classed as inactive in assay [9] and in assay [10]. The figures for the half-maximal activity concentration (AC50) in assay [3] and in [5] were 35 µM (active) and 18.2 µM (active), respectively.

`CN(C)c1ccc(O)c2c1C[C@H]1C[C@H]3[C@H](N(C)C)C(=O)C(C(N)=O)=C(O)[C@@]3(O)C(=O)C1=C2O`: the result in assay [1], in assay [2], in assay [3], in assay [4], in assay [5] and in assay [6] was inactive. Besides, the molecule was called inactive in assay [7], in assay [8], in assay [9] and in [10].

`c1ccc2c(c1)c1cccc3ccc4cccc2c4c31`: the result in [1], in assay [2], in [3], in assay [4], in [5] and in [6] was inactive. In addition, the molecule was called inactive in assay [7], in assay [8], in [9] and in assay [10].

Turning to `Cc1cc(C2(c3cc(C)c(O)cc3C)OS(=O)(=O)c3ccccc32)c(C)cc1O`, the outcome in assay [1], in [2], in assay [3], in [4], in assay [6] and in assay [7] was inactive. The molecule was called inactive in [8], in assay [9] and in [10]. Also, the half-maximal activity concentration (AC50) in assay [5] was 2.74 µM (active).

On to `CC(=O)OCCOC(C)=O`, for which the outcome in assay [1], in assay [2], in assay [3], in assay [4], in assay [5] and in assay [6] was inactive. The molecule was called inactive in assay [7], in [8], in assay [9] and in assay [10].

As for `CC(=O)/C=C/C1=C(C)CCCC1(C)C`, the result in [1], in assay [2], in assay [3], in assay [4], in assay [5] and in [6] was inactive. For the same molecule, the call in assay [7], in assay [8], in [9] and in assay [10] was inactive.

In the case of `NC(=O)c1ccccc1Cl`, the AC50 in assay [1] was 61.1 µM (active); in [3] it was 67.2 µM (active); in assay [10], 139 µM (active). Besides, the molecule was classed as inactive in assay [2], in assay [4], in assay [5], in [6], in assay [7] and in [8]. The call in assay [9] was inactive.

In the case of `CC(C)=CCO`, the result in assay [1], in assay [2], in assay [3], in assay [4], in assay [5] and in assay [6] was inactive. The result in assay [7], in assay [8], in [9] and in [10] was inactive.

Consider `CCCCCCCCCCCCCCCC(=O)OC[C@H](O)[C@H]1OC(=O)C(O)=C1O`, for which the result in assay [1], in [2], in assay [3], in assay [4], in assay [5] and in [6] was inactive. Also, the outcome in assay [8], in assay [9] and in assay [10] was inactive. The AC50 in [7] is 159 µM (active).

Take `Cc1ccc2n[nH]nc2c1`: the result in assay [1], in assay [2], in [3], in assay [4], in assay [5] and in assay [6] was inactive. In addition, the result in assay [7], in assay [8], in assay [9] and in assay [10] was inactive.

Take `O=C(Nc1ccccc1)c1cc([N+](=O)[O-])ccc1Cl`: the outcome in [1], in assay [2], in [4], in assay [5], in assay [6] and in assay [7] was inactive. Further, the molecule was called inactive in assay [8], in [9] and in assay [10]. Besides, in assay [3], the AC50 is 25.1 µM (active).

As for `Clc1ccc2c(c1)C(N1CCNCC1)=Nc1ccccc1O2`, the outcome in [1], in [2], in [4], in assay [5], in assay [6] and in [7] was inactive. The molecule was classed as inactive in [8], in assay [9] and in assay [10]. The AC50 in assay [3] was 26.6 µM (active).

Regarding `CC(C)(C)C(=O)c1ccccc1`, the outcome in [1], in assay [2], in assay [3], in assay [4], in [5] and in assay [6] was inactive. Moreover, the result in assay [7], in [8], in [9] and in assay [10] was inactive.

Regarding `CCC(O)CO` (stereo not given), the result in assay [1], in assay [2], in [3], in assay [4], in assay [5] and in assay [6] was inactive. Besides, the result in assay [7], in assay [8], in [9] and in assay [10] was inactive.

By AC50 is commonly meant the concentration at which the activity in the assay is half-maximal.
